Results published in PubChem BioAssay AID1159580 (chemical genetic matrix, 2015).
Among all 5,500 compounds or so, about 2,000 (36%) were called active. Another 18% or so got no clear call; they are omitted. Cut-off read from the data, not from the text of the source: active = normalized growth mostly below about 0.91 (no sharp cut-off); inconclusive = no clear call, values can overlap the other calls; inactive = mostly above about 0.92. Some of the results follow.

Assay: chemical genetic growth profiling, strain panel (AID 1159580);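 note: tested at 20 µM; growth read once vehicle control cultures reached saturation at 30 °C; 1 = growth at the plate median or of vehicle wells; lower values mean less growth of the strain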
Conditions: growth OD

Measured: normalized growth

COc1c(Br)cc([N+](=O)[O-])c(OC)c1C(N)=O
inactive: S. cerevisiae deletion strains, locus YBR229C, strain ROT2, stronger effect = lower value 1.03 | S. cerevisiae deletion strains, locus YCL061C, strain MRC1, stronger effect = lower value 1.01 | S. cerevisiae deletion strains, locus YDL101C, strain DUN1, stronger effect = lower value 1.03 | S. cerevisiae deletion strains, locus YDL134C, strain PPH21, stronger effect = lower value 1.01 | S. cerevisiae deletion strains, locus YDR150W, strain NUM1, stronger effect = lower value 0.986 | S. cerevisiae deletion strains, locus YEL061C, strain CIN8, stronger effect = lower value 1.02 | S. cerevisiae deletion strains, locus YGR078C, strain PAC10, stronger effect = lower value 1.02 | S. cerevisiae deletion strains, locus YHR030C, strain SLT2, stronger effect = lower value 1.07 | S. cerevisiae deletion strains, locus YHR087W, strain rtc3, stronger effect = lower value 1.01 | S. cerevisiae deletion strains, locus YJL187C, strain SWE1, stronger effect = lower value 1 | S. cerevisiae deletion strains, locus YJR043C, strain POL32, stronger effect = lower value 1.04 | S. cerevisiae deletion strains, locus YJR075W, strain HOC1, stronger effect = lower value 1.01 | S. cerevisiae deletion strains, locus YLR039C, strain RIC1, stronger effect = lower value 1.02 | S. cerevisiae deletion strains, locus YLR058C, strain SHM2 (second series), stronger effect = lower value 1.01 | S. cerevisiae deletion strains, locus YLR085C, strain ARP6, stronger effect = lower value 1.02 | S. cerevisiae deletion strains, locus YLR262C, strain YPT6, stronger effect = lower value 1.01 | S. cerevisiae deletion strains, locus YML094W, strain GIM5, stronger effect = lower value 1 | S. cerevisiae deletion strains, locus YMR219W, strain ESC1, stronger effect = lower value 1.03 | S. cerevisiae deletion strains, locus YMR263W, strain SAP30, stronger effect = lower value 0.946 | S. cerevisiae deletion strains, locus YNL153C, strain GIM3, stronger effect = lower value 1.02 | S. cerevisiae deletion strains, locus YNL298W, strain CLA4 (second series), stronger effect = lower value 1.01 | S. cerevisiae deletion strains, locus YNL322C, strain KRE1, stronger effect = lower value 1.02 | S. cerevisiae deletion strains, locus YNR030W, strain Alg12, stronger effect = lower value 1.03 | S. cerevisiae deletion strains, locus YPL055C, strain LGE1, stronger effect = lower value 0.928 | S. cerevisiae deletion strains, locus YPL241C, strain CIN2, stronger effect = lower value 1.02 | S. cerevisiae deletion strains, locus YPR135W, strain CTF4, stronger effect = lower value 1.1 | S. cerevisiae strains, strain wild type, stronger effect = lower value 1.03
